Measurements from PubChem BioAssay (NCATS).
Inconclusive results are not listed. Entries that show only a call come without a potency. The source made the active and inactive calls. Unless noted, calls come from the whole dose curve; as a rule, active = well fitted curve in the direction sought with a large enough effect; inconclusive = small, poorly fitted or top-dose-only effect, or another doubt; inactive = no such curve, though single readings can be large; an effect the other way counts as inactive or inconclusive. Where a SMILES comes first, the peptide text is derived from it. [ ]: non-standard residue; d: D form. pGlu = O=C1CC[C@@H](C(=O)O)N1; Thz = O=C(O)[C@@H]1CSCN1

Legend:
[1] = Validation qHTS assay for inhibitors of Activation Induced Cytidine Deaminase (AID): UDG Counterscreen signal (AID 1347427)
In short: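 Fluorescence at 560 nm excitation, 665 nm emission reports UDG signal after 250 mM NaOH (2x) addition and 30 min. Enzymes (AID 1 uM, UDG 2 U/mL, at 4/3x) preincubated 10 min with compound, then 4 h with 4x 250 nM DJC20/DJC23 substrate at room temperature.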

[2] = target: Single-stranded DNA cytosine deaminase (Homo sapiens) (UniProt Q9GZX7); test: Validation qHTS assay for inhibitors of Activation Induced Cytidine Deaminase (AID): AID signal (AID 1347429)
Chain of Single-stranded DNA cytosine deaminase (Homo sapiens) (Q9GZX7 whole entry, looked up): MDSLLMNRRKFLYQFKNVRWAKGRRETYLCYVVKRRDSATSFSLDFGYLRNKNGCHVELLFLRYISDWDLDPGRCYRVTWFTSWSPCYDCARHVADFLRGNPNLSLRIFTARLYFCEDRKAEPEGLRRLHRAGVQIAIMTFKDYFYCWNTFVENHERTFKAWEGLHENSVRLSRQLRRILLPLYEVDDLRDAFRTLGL
In short: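 Compounds (up to 114 uM final) are tested against AID plus UDG using DJC20/DJC23 FRET substrate. Reactions incubate 4 hr at room temperature, receive NaOH for 30 min, and are read at Ex 540/Em 590 nm.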

[3] = Primary qHTS for inhibitors of La Crosse Virus (LACV) - induced cell death in SH-SY5Y cells (AID 1508616);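 note: top concentration of the series differs between compounds; higher means more rescue of cells from virus-induced death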
In short: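 Screening measures cell viability in LACV-infected SH-SY5Y cultures. Compound was added before virus (0.01 MOI), and ATP was detected by luminescence 6 days later.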

[4] = Primary qHTS for small molecule stabilizers of the endoplasmic reticulum resident proteome: Secreted ER Calcium Modulated Protein (SERCaMP) assay (AID 1508630)
In short: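 The SH-SY5Y reporter protocol was run at 3 concentrations up to 38.3 uM (primary) or 11 concentrations (follow-up): 16 h compound, 100 nM thapsigargin for 4 h, then extracellular luciferase luminescence.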

[5] = target: Protein phosphatase 1D (Homo sapiens) (UniProt O15297); test: RapidFire Mass Spectrometry qHTS Assay for Modulators of WT P53-Induced Phosphatase 1 (WIP1) (AID 1347424); note: series mostly up to about 63 µM
Chain of Protein phosphatase 1D (Homo sapiens) (O15297 whole entry, looked up): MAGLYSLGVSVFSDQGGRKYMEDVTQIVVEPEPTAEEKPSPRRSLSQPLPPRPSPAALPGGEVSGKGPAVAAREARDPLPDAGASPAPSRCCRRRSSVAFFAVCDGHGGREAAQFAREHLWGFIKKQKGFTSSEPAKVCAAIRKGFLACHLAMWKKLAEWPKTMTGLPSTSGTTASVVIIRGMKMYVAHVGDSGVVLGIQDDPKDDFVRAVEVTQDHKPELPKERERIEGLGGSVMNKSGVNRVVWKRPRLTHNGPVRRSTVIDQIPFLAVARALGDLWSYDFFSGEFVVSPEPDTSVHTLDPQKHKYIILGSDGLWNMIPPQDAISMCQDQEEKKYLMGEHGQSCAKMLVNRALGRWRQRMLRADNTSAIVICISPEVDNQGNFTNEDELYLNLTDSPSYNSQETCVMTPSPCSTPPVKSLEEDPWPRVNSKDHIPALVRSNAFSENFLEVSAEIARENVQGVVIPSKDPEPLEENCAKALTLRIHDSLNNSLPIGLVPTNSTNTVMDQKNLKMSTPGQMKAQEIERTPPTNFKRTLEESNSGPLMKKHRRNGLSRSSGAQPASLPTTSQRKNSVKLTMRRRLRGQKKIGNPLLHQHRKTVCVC
In short: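 RapidFire MS readout of dephosphorylated VEPPL-S-QETFS product, with 1 uM isotope-labelled peptide standard. Reaction: 10 nM WIP1, 2 uM phosphopeptide substrate, 5 min, room temperature, after 1 h compound preincubation; stopped with 0.5% formic acid.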

[6] = target: Protein phosphatase 1D (Homo sapiens) (UniProt O15297); test: Rhodamine-PBP qHTS Assay for Modulators of WT P53-Induced Phosphatase 1 (WIP1) (AID 1347425)
In short: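 Steps: enzyme with Rh-PBP sensor and compounds, room-temperature incubation of 1 hr, baseline read, addition of VEPPL-pS-QETFS (10 uM final), kinetic fluorescence reads at 525/598 nm. Activity equals final minus baseline signal.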

[7] = target: Calcium and integrin-binding protein 1 (Homo sapiens) (UniProt Q99828); test: Primary qHTS for Identification of Calcium Integrin Binding Protein 1 (CIB1) Competitor (AID 1508620);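 note: GST tagged CIB1 binding a fluorescein labelled alphaIIb integrin peptide tracer; top concentration of the series differs between compounds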
Chain of Calcium and integrin-binding protein 1 (Homo sapiens) (Q99828 whole entry, looked up): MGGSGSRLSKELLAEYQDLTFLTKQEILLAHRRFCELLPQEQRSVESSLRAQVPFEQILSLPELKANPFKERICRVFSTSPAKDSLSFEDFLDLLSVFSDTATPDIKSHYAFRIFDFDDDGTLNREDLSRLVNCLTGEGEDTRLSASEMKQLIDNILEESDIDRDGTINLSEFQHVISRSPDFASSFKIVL
In short: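 Fluorescence polarization competition: GST-tagged CIB1 (1 uM final) preincubated with compound 15 min at room temperature, then FITC-labelled alphaIIb peptide (100 nM final) added. After 15 min at room temperature, polarization read at Ex 480/Em 540.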

[8] = A High-Content qHTS Against Drug Library for the Identification of Small Molecules that Inhibit DYT1 Early Onset Primary Dystonia-Associated Cell Pathology (AID 1645839; calls by dose curve; note: potency is the fitted concentration of half-maximal effect)
In short: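 Cells were seeded and left for 24 h, then dosed with compound alongside tetracycline induction of mutant EGFP-TorsinA. They were incubated for 48 h, fixed in 4% paraformaldehyde, permeabilized and imaged for mislocalization (%pathology) and cell count.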

[9] = target: Calcium and integrin-binding protein 1 (Homo sapiens) (UniProt Q99828); test: Validation qHTS for Identification of Calcium Integrin Binding protein 1 (CIB1) Competitor (AID 1508618)
In short: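 In this qHTS validation, the LOPAC set (up to 114 uM) was tested for blocking CIB1 binding to a fluorescein-tagged alphaIIb peptide, with FP detection at 480/540 nm.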

[10] = Counterscreen qHTS for small molecule stabilizers of the endoplasmic reticulum resident proteome: GLuc-NoTag assay (AID 1508627);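 note: SH-SY5Y cells given compound then 100 nM thapsigargin to empty ER calcium; series mostly up to about 76 µM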
In short: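 Counterscreen line: SH-SY5Y-GLuc-NoTag. Seed, 5 h; compound, 19 h; thapsigargin 100 nM, 4 h; 37C/5% CO2. Readout: secreted GLuc luminescence, coelenterazine 0.07x final, no lysis.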

With `CCc1c(C(=O)NCCc2ccc(N3CCCCC3)cc2)[nH]c2ccc(Cl)cc12` the Potency [1] was “inactive”, the Potency [2] was “inactive” and the Potency [3] was “inactive”. For the same compound, the Potency [4] was “inactive”.
For `CCCCCCCCCCCCCCCC(=O)NCC(COP(=O)([O-])OCC[N+](C)(C)C)OCC` (centres undefined), the Potency [1] was “inactive”, the Potency [2] was “inactive” and the Potency [3] was “inactive”. For the same compound, the Potency [4] was “inactive”.
In the case of `CN(C)CCCO[C@@H]1[C@H]2OC(C)(C)O[C@H]2O[C@@H]1[C@H](O)CO`, the Potency [1] is reported as “inactive”, the Potency [2] is reported as “inactive” and the Potency [3] is reported as “inactive”. For the same compound, the Potency [4] was “inactive”.
In the case of `[O-][n+]1ccccc1SSc1cccc[n+]1[O-]`, the Potency [5] is reported as “inactive”, the outcome [6] is reported as “inactive” and the Potency [7] is reported as “inactive”. For the same compound, the Potency [8] was 3.16 µM (active).
For `N#C/C(=C\c1ccc(O)c(O)c1)C(=O)NCCCc1ccccc1`, the Potency [1] was “inactive” and the Potency [2] was “inactive”.
For `N=C(N)SCCc1ccc(CCSC(=N)N)cc1`, the Potency [1] was “inactive”, the Potency [2] was “inactive” and the Potency [3] was “inactive”. For the same compound, the Potency [4] was “inactive”.
With `COC(=O)Nc1nc2ccc(C(=O)C3CC3)cc2[nH]1` the Potency [5] was “inactive”, the outcome [6] was “inactive” and the Potency [7] was “inactive”. The Potency [4] was “inactive”.
In the case of `CN1CCc2cccc3c2C1Cc1ccc(O)c(O)c1-3` (centres undefined), the Potency [1] is reported as “inactive”, the Potency [2] is reported as “inactive” and the Potency [3] is reported as “inactive”. The outcome [9] was “inactive”.
In the case of `O=C(c1cc(O)c(O)c([N+](=O)[O-])c1)c1ccccc1F`, the Potency [1] is reported as “inactive”, the Potency [2] is reported as “inactive” and the Potency [3] is reported as “inactive”. The Potency [4] was “inactive”.
In the case of `CN1CCC[C@H]1c1cccnc1`, the Potency [1] is reported as “inactive”, the Potency [2] is reported as “inactive” and the Potency [3] is reported as “inactive”. For the same compound, the Potency [4] was “inactive”.
For `CCCCN1CCC(n2c(=O)[nH]c3ccccc32)CC1`, the Potency [1] was “inactive”, the Potency [2] was “inactive” and the Potency [3] was “inactive”. For the same compound, the Potency [4] was “inactive”.
For `C[C@@H](NC(=O)/C(C#N)=C/c1ccc(O)c(O)c1)c1ccccc1`, the Potency [1] was “inactive”, the Potency [2] was “inactive” and the Potency [3] was “inactive”. For the same compound, the Potency [4] was “inactive”.
For `CN=c1nc(-c2ccccc2)n(-c2ccccc2)s1`, the Potency [1] was “inactive”, the Potency [2] was “inactive” and the Potency [3] was “inactive”. The outcome [9] was “inactive” and the Potency [4] was “inactive”.
In the case of `NCCNC(=O)c1ncsc1-c1cccc(F)c1`, the Potency [1] is reported as “inactive”, the Potency [2] is reported as “inactive” and the Potency [3] is reported as “inactive”. The Potency [4] was “inactive”.
In the case of `Cc1ccccc1CNc1ncnc2c1ncn2C1OC(CO)C(O)C1O` (centres undefined), the Potency [1] is reported as “inactive”, the Potency [2] is reported as “inactive” and the Potency [3] is reported as “inactive”. For the same compound, the Potency [4] was “inactive”.
For `Ic1ccc(N2CCN(Cc3c[nH]c4ncccc34)CC2)cc1`, the Potency [1] was “inactive”, the Potency [2] was “inactive” and the Potency [3] was “inactive”. The Potency [4] was “inactive”.
In the case of `O=C(O)[C@@H]1C[C@H](C(=O)O)N1`, the Potency [1] is reported as “inactive”, the Potency [2] is reported as “inactive” and the Potency [3] is reported as “inactive”. The Potency [4] was “inactive”.
With `N#C/C(=C\c1c[nH]c2ccccc12)C(=O)c1ccc(O)c(O)c1` the Potency [1] was “inactive”, the Potency [2] was “inactive” and the Potency [3] was “inactive”. The Potency [10] was “inactive”.
For `CO/S(=N\S(=O)(=O)c1ccc(Cl)cc1)c1ccc([N+](=O)[O-])cc1` (centres undefined), the Potency [1] was “inactive”, the Potency [2] was “inactive” and the Potency [3] was “inactive”. The Potency [4] was “inactive”.
With `CN(C)c1ccc(/C=C2\C(=O)Nc3ccccc32)cc1` the Potency [1] was “inactive”, the Potency [2] was “inactive” and the Potency [3] was “inactive”. For the same compound, the outcome [9] was “inactive” and the Potency [4] was “inactive”.
With `CCCCC/C=C\CC(O)/C=C/c1cccc(CC(O)CCCCO)n1` (centres undefined) the Potency [1] was “inactive”, the Potency [2] was “inactive” and the Potency [3] was “inactive”. The Potency [4] was “inactive”.
For `CC(C)ON([C@@H](C(=O)NO)C(C)C)S(=O)(=O)c1ccc(-c2ccccc2)cc1`, the Potency [1] was “inactive” and the Potency [2] was “inactive”.
In the case of `NC(=S)NCCC[C@H](N)C(=O)O`, the Potency [1] is reported as “inactive”, the Potency [2] is reported as “inactive” and the Potency [3] is reported as “inactive”. For the same compound, the Potency [4] was “inactive”.
In the case of `O=[N+]([O-])c1ccc2c(c1)S(=O)(=O)C=C2`, the Potency [1] is reported as “inactive”, the Potency [2] is reported as “inactive” and the Potency [4] is reported as “inactive”.
For `O=C(O)/C=C/C(O)c1ccc(Cl)cc1` (centres undefined), the Potency [1] was “inactive” and the Potency [3] was “inactive”.
With `Cc1cn([C@H]2CC(N=[N+]=[N-])[C@@H](CO)O2)c(=O)[nH]c1=O` (some centres undefined) the outcome [9] was “inactive”.
With `C[N+](C)(C)CC(=O)[O-]` the Potency [1] was “inactive”, the Potency [3] was “inactive” and the Potency [4] was “inactive”.
For `CN(C)c1nc2c(Br)c(Br)c(Br)c(Br)c2[nH]1`, the Potency [2] was “inactive”, the Potency [3] was “inactive” and the Potency [4] was “inactive”.
In the case of `CC(=O)O[C@H]1C[C@@]2(C)[C@@H](C[C@@H](O)[C@H]3[C@@]4(C)CC[C@@H](O)[C@@H](C)[C@@H]4CC[C@@]32C)/C1=C(\CCC=C(C)C)C(=O)O`, the Potency [7] is reported as “inactive”.
With `O=C1CN(/N=C/c2ccc(-c3ccc([N+](=O)[O-])cc3)o2)C(=O)N1` the Potency [10] was “inactive”.
In the case of `Nc1ncnc2c1c(I)cn2[C@@H]1C[C@H](N)[C@@H](O)[C@H]1O`, the Potency [1] is reported as “inactive” and the Potency [3] is reported as “inactive”.
For `O=C1CC[C@@H](C(=O)N2CSC[C@H]2C(=O)O)N1` ([pGlu]-[Thz]-OH), the Potency [7] was “inactive”.
For `CC12C(=O)OC(=O)C1(C)C1CCC2O1` (centres undefined), the Potency [1] was “inactive”, the outcome [9] was “inactive” and the Potency [4] was “inactive”.
In the case of `CC1(C)S[C@@H]2[C@H](NC(=O)[C@H](NC(=O)N3CCN(S(C)(=O)=O)C3=O)c3ccccc3)C(=O)N2[C@H]1C(=O)O`, the Potency [7] is reported as “inactive”.
With `CC(COc1ccc(/C=C/c2ccccc2)cc1)[N+](C)(C)C` (centres undefined) the Potency [1] was “inactive”, the Potency [3] was “inactive” and the Potency [4] was “inactive”.
In the case of `CC(C)NCC(O)COc1cccc2ccccc12` (centres undefined), the Potency [3] is reported as “inactive” and the outcome [9] is reported as “inactive”.
With `O=C(O)c1cc(=O)c2ccccc2[nH]1` the Potency [3] was “inactive”, the outcome [9] was “inactive” and the Potency [4] was “inactive”.
In the case of `COc1cc(/C=C/C(=O)N2CCN(CC(=O)N3CCCC3)CC2)cc(OC)c1OC`, the Potency [7] is reported as “inactive”.
With `c1cnc2c(c1)ccc1cccnc12` the Potency [1] was “inactive” and the outcome [9] was “inactive”.
For `CCCCN(CC)c1nc(C)nc2c1c(C)cn2-c1c(C)cc(C)cc1C`, the outcome [9] was “inactive” and the Potency [7] was “inactive”.
